# Measurements published in PubChem BioAssay (NCATS).
# Results filed as inconclusive are left out. A call without a number means that no potency is given here. Active and inactive are the calls of the source. Calls come from the whole dose curve.
# Columns and labels:
# [1] = Primary qHTS for Huh7 cytotoxicity: counterscreen for inhibitors of MERS-S pseudotyped particle cell entry (AID 1479147); conditions: outcome: dose series up to 57.1 µM unless noted
# [2] = Primary qHTS for Vero E6 cytotoxicity: counterscreen for inhibitors of SARS-S pseudo-typed particle cell entry (AID 1479150); conditions: outcome: dose series up to 57.1 µM unless noted
# [3] = Cytotoxicity counterscreen for inhibitors of SARS-CoV-2 cell entry (AID 1645845); conditions: outcome: dose series up to 57.1 µM unless noted; note: nearly all actives have a fitted effect of over 50% in size
# Method in brief: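 Expi293F/hACE2 cells seeded overnight; cpd pin-transferred in DMSO, 1 h preincubation, + media, 48 h 37 C 5% CO2; ATPLite 1step luminescence; normalized to cells and no cells.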
# [4] = Confirmatory qHTS for VERO E6 Cytotoxicity Assay: Counterscreen for SARS-CoV-2 CPE Assay (AID 1508605); note: nearly all actives have a fitted effect of over 60% in size
# [5] = Primary qHTS to identify inhibitors of SARS-CoV-2 cell entry (AID 1645846); conditions: SARS-CoV-2 pseudovirus cell entry assay, luminescence; activity change, negative = inhibition: at 57.1 µM (top of the series) unless noted; note: nearly all actives have a fitted effect of over 45% in size; note: potency is the fitted concentration of half-maximal effect
# Method in brief: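 Data are normalized to wells receiving SARS-CoV-2-S pseudoparticles and those given bald particles. Entry signal was luciferase luminescence in stable hACE2 Expi293F cells, 48 hr post-infection, after 1 hr compound pretreatment.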
# [6] = Confirmatory qHTS to identify inhibitors of SARS-CoV-2 cell entry (AID 1645844); note: potency is the fitted concentration of half-maximal effect; nearly all actives have a fitted effect of over 45% in size
# Method in brief: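 HEK293-ACE2 cells (Expi293F stably expressing human ACE2) were pretreated with compounds for 1 hr at 37C, then infected with MLV-based particles carrying Wuhan-Hu-1 spike (C-terminal 19-aa truncation). Luciferase luminescence read after 48 hr; normalized to spike PP (100%) and bald PP (0%).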
# [7] = VSVG counterscreen qHTS to identify inhibitors of SARS-CoV-2 cell entry (AID 1645847); note: nearly all actives have a fitted effect of over 65% in size; note: potency is the fitted concentration of half-maximal effect
# Method in brief: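 Counterscreen using VSV-G (not spike) pseudotyped MLV particles on ACE2-expressing Expi293F cells after 1 h compound preincubation; infection ran 48 h at 37 °C. Data normalized to VSV-G PP and bald-PP wells.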
smiles,measurement,setting,value
CCN1CCC(=C2c3ccccc3CCc3ccccc32)C1C (configuration not stated),Potency,[1],inactive
same,Potency,[2],inactive
same,Potency,[3],inactive
CC(C)C[C@H]1C(=O)O[C@H](Cc2ccc(N3CCOCC3)cc2)C(=O)N(C)[C@@H](CC(C)C)C(=O)O[C@H](C)C(=O)N(C)[C@@H](CC(C)C)C(=O)O[C@H](Cc2ccc(N3CCOCC3)cc2)C(=O)N(C)[C@@H](CC(C)C)C(=O)O[C@H](C)C(=O)N1C,Potency,[1],inactive
same,Potency,[2],inactive
same,Potency,[4],inactive
same,Potency,[3],inactive
Cc1cnc(C(=O)N[C@H]2CCCCC/C=C\[C@H]3C[C@@]3(C(=O)NS(=O)(=O)C3CC3)NC(=O)[C@@H]3C[C@@H](Oc4nc5ccccc5c5ccccc45)CN3C2=O)cn1,Potency,[1],inactive
same,Potency,[2],inactive
same,Potency,[3],inactive
O=C(O)c1ccc2nc(-c3cc(Cl)cc(Cl)c3)oc2c1,Potency,[1],inactive
same,Potency,[2],inactive
same,Potency,[3],inactive
same,Potency,[5],inactive
O=C(CCCN1CCC(C(=O)c2ccc(F)cc2)CC1)c1ccc(F)cc1,Potency,[1],inactive
same,Potency,[2],inactive
same,Potency,[3],inactive
C=Cc1c(C)c2cc3nc(cc4[nH]c(cc5nc(cc1[nH]2)C(C)=C5CCC(=O)O)c(CCC(=O)OC)c4C)[C@@]1(C)C3=CC=C(C(=O)OC)[C@@H]1C(=O)OC,Potency,[1],inactive
same,Potency,[2],inactive
same,Potency,[3],inactive
COc1cc2c(cc1OC)[C@H]1C[C@@H](OC(=O)[C@@H](N)C(C)C)[C@H](CC(C)C)CN1CC2,Potency,[1],inactive
same,Potency,[2],inactive
same,Potency,[3],inactive
CO[C@H]1/C=C\O[C@@]2(C)Oc3c(C)c(O)c4c(O)c(c5c(c4c3C2=O)=NC2(CCN(CC(C)C)CC2)N=5)NC(=O)/C(C)=C\C=C/[C@H](C)[C@H](O)[C@@H](C)[C@@H](O)[C@@H](C)[C@H](OC(C)=O)[C@@H]1C,Potency,[1],inactive
same,Potency,[2],inactive
same,Potency,[3],inactive
same,"activity change, negative = inhibition",[5],-26.3%
CCCCCCC(COC(=O)c1cccnc1)(COC(=O)c1cccnc1)COC(=O)c1cccnc1,Potency,[1],inactive
same,Potency,[2],inactive
same,Potency,[3],inactive
same,"activity change, negative = inhibition",[5],-17.5%
Cc1cc(-n2c(=O)[nH]c(=O)n(C)c2=O)ccc1Oc1ccc(SC(F)(F)F)cc1,Potency,[1],inactive
same,Potency,[2],inactive
same,Potency,[3],inactive
CCC1OC(=O)[C@H](C)C(=O)[C@H](C)[C@@H](OC2O[C@H](C)C[C@H](N(C)C)[C@H]2O)[C@](C)(OC)C[C@@H](C)C(=O)[C@@H](C)[C@@H]2N(CCCCn3cnc(-c4cccnc4)c3)C(=O)O[C@]12C (some centres not stated),Potency,[1],inactive
same,Potency,[2],inactive
same,Potency,[3],inactive
CCOC(=O)N[C@@H]1CC[C@@H]2[C@@H](C1)C[C@H]1C(=O)O[C@H](C)C1[C@H]2/C=C/c1ccc(-c2cccc(F)c2)cn1 (some centres not stated),Potency,[1],inactive
same,Potency,[2],inactive
same,Potency,[4],inactive
same,Potency,[6],7.64 µM (active)
same,Potency,[3],inactive
CC(CN1c2ccccc2Sc2cccnc21)N(C)C (configuration not stated),Potency,[1],inactive
same,Potency,[2],inactive
same,Potency,[6],24.1 µM (active)
same,Potency,[3],inactive
same,Potency,[7],24.1 µM (active)
OC(CCN1CCCCC1)(c1ccccc1)C1CCCC1 (configuration not stated),Potency,[1],inactive
same,Potency,[2],inactive
same,Potency,[3],inactive
CC(=O)O[C@]1(C(C)=O)CC[C@H]2[C@@H]3C=C(C)C4=CC(=O)CC[C@@H]4[C@H]3CC[C@@]21C,Potency,[1],inactive
same,Potency,[2],inactive
same,Potency,[3],inactive
same,"activity change, negative = inhibition",[5],-20%
OC[C@H]1NC[C@H](O)[C@@H](O)[C@@H]1O,Potency,[1],inactive
same,Potency,[2],inactive
same,Potency,[3],inactive
CC[C@@H](C)[C@H]1O[C@]2(CC[C@@H]1C)C[C@@H]1C[C@@H](C/C=C(\C)[C@@H](O[C@H]3C[C@H](OC)[C@@H](O[C@H]4C[C@H](OC)[C@@H](O)[C@H](C)O4)[C@H](C)O3)[C@@H](C)/C=C/C=C3\CO[C@@H]4[C@H](O)C(C)=C[C@@H](C(=O)O1)[C@]34O)O2,Potency,[1],inactive
same,Potency,[2],inactive
same,Potency,[3],inactive
CCOC(=O)Oc1c(OC)cc(C(=O)O[C@@H]2C[C@@H]3CN4CCc5c([nH]c6cc(OC)ccc56)[C@H]4C[C@@H]3[C@H](C(=O)OC)[C@H]2OC)cc1OC,Potency,[1],inactive
same,Potency,[2],inactive
same,Potency,[3],inactive
same,Potency,[5],22.4 µM (active)
CCCCCCCCCC(=O)OCCN1CCN(CCCN2c3ccccc3Sc3ccc(C(F)(F)F)cc32)CC1,Potency,[1],inactive
same,Potency,[2],inactive
same,Potency,[3],inactive
CCCN1C[C@H](C)[C@@H](O)[C@](C)(O)[C@@H](CC)OC(=O)[C@H](C)[C@@H](O[C@H]2C[C@@](C)(OC)[C@@H](O)[C@H](C)O2)C(C)[C@@H](O[C@@H]2O[C@H](C)C[C@H](N(C)C)[C@H]2O)[C@](C)(O)C[C@H]1C (some centres not stated),Potency,[1],inactive
same,Potency,[2],inactive
same,Potency,[6],21.5 µM (active)
same,Potency,[3],inactive
same,Potency,[5],11.2 µM (active)
same,Potency,[7],inactive
CC(CC(c1ccccc1)c1ccccc1)NC(C)(C)C (configuration not stated),Potency,[1],inactive
same,Potency,[2],inactive
same,Potency,[3],inactive
O=C1[C@@H]2[C@H]3CC[C@H](C3)[C@@H]2C(=O)N1C[C@@H]1CCCC[C@H]1CN1CCN(c2nsc3ccccc23)CC1,Potency,[1],inactive
same,Potency,[2],inactive
same,Potency,[6],12.1 µM (active)
same,Potency,[3],inactive
same,Potency,[5],31.6 µM (active)
same,Potency,[7],3.04 µM (active)
